PGE2 EP2 inh: human EP2 receptor antagonists, primary screen, TR-FRET cAMP, C6 glioma cells. C6 glioma cells expressing human EP2; cells stimulated with saturating PGE2. inhibition, % at 25 µM. actives 0.52% (n = 260,000);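 active means percent inhibition above 40 after rounding to a whole number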;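 further: rat C6 glioma host cells with rolipram phosphodiesterase inhibitor present; the protocol text gives 20 µM as final concentration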
Target sequence (P43116 whole entry, looked up): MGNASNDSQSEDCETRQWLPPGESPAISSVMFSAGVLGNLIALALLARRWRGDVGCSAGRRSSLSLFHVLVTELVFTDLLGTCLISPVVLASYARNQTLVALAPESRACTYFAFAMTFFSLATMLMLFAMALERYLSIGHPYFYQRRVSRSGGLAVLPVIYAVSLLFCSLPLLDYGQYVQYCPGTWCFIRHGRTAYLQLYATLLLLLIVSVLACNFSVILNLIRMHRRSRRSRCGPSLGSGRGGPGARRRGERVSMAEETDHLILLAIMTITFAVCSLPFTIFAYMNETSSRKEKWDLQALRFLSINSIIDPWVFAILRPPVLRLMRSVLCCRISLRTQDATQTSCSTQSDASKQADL
Efa HMGR inh: inhibitors of E. faecalis class II HMGR, primary screen, biochemical, Enterococcus faecalis; inhibition, % at 10 µM; purified E. faecalis HMGR, NADPH absorbance 340 nm kinetic; actives 0.41% (n = 190,000); HMG-CoA reductase (Enterococcus faecalis, mvaE);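 active means inhibition above a set limit, the median over all tested compounds plus 3 SD, cut at about 9.5% in these data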;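 further: enzyme runs in reverse so mevalonate oxidation gives rising NADPH absorbance; 0% = complete reaction with DMSO and 100% = background rate lacking mevalonate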
EP2 mod: EP2 receptor modulators, cAMP readout, primary screen, cell-based, HTRF cAMP, PGE2 stimulation; AID 940, 2007; EP2-expressing cells, cAMP HTRF FRET, PGE2 co-stimulation; actives 0.83% (n = 260,000); induction, % at 25 µM;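 active means compounds whose cAMP rise, as percent of the full-agonist control response, exceeds 60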;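 further: rat C6 glioma line stably carrying human EP2 under a CMV promoter; the protocol text gives 20 µM as final concentration; 100% = response of wells given 1 µM PGE2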
Avidin fluor: green autofluorescence of compounds with avidin beads – biophysical, 488/530 nm, flow cytometry, artefact control, profiling panel; compound fluorescence 488/530 nm; stronger effect = higher value; fluorescence (KMESF) at 10 µM; actives 0.38% (n = 220,000); AID 1775, 2009; in the data active means fluorescence above about 47
GSH fluor: compound fluorescence on glutathione beads, profiling panel, artefact control, biophysical, 488/530 nm, flow cytometry | actives 0.25% (n = 190,000) | fluorescence (KMESF) at 10 µM | GSH beads flow cytometry, compound fluorescence 488/530 nm; stronger effect = higher value; in the data active means fluorescence above about 89;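 further: glutathione beads carrying GST-tagged Bcl family fusion proteins plus one bare bead set; values are compound well signal with DMSO vehicle wells as background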
Numbers without * were called inactive; ! = repeats disagree. The list is not random: actives were taken first. Their share in the collection is about 2.1%.

How did COc1ccccc1-n1c(O)c(C=Nc2c(C)n(C)n(-c3ccccc3)c2=O)c(=O)[nH]c1=O do in these assays?
PGE2 EP2 inh: 11.5; Efa HMGR inh: 1.5; EP2 mod: 11.3; Avidin fluor: 8; GSH fluor: 261*

How did Cc1cc(NC(=O)CN2C3CCC2CC(O)(c2nccn2C)C3)no1 (stereo unspecified) do in these assays?
EP2 mod: -12.3

How did Cc1cc(C)nc(NC2=NCCN2)n1 do in these assays?
PGE2 EP2 inh: 10.7; EP2 mod: -14.8

What do the screens show for `Cc1ccc(NC(=O)CN2C3CCC2CC(O)(c2ccco2)C3)cc1F` (stereo unspecified)?
EP2 mod: -70.6

Results for COC(=O)c1c(C)n(Cc2ccc3c(c2)OCO3)c2ccc(O)cc12 ?
PGE2 EP2 inh: 9.7; Efa HMGR inh: -5.0; EP2 mod: -21.0; Avidin fluor: 41; GSH fluor: 49

What do the screens show for `CN1CCc2cc(O)cc3c2[C@H]1Cc1ccc(O)c(O)c1-3`?
PGE2 EP2 inh: 102.4*!; EP2 mod: 13.4

What do the screens show for `Cc1ccc(CN2CCNCC2)cc1`?
PGE2 EP2 inh: 16.1; EP2 mod: -25.1

Results for O=C1NC(=O)N(Cc2ccc(F)cc2)C(=O)/C1=C\C=C\c1ccco1 ?
PGE2 EP2 inh: 77.7*; EP2 mod: -71.2; Avidin fluor: 9

Results for O=C(Nc1ccccc1)c1c(O)c2c(n(Cc3ccco3)c1=O)CCCC2 ?
PGE2 EP2 inh: 4.3; EP2 mod: 64.6*; Avidin fluor: 6

What do the screens show for `CCCN1CCc2cc(O)cc3c2[C@H]1Cc1ccc(O)c(O)c1-3`?
PGE2 EP2 inh: 76.8*!; EP2 mod: 9.2

Results for Cc1nc2ccccc2cc1C[N+]12CN3CN(CN(C3)C1)C2 ?
PGE2 EP2 inh: 49.6*; EP2 mod: 5.5

Results for Cc1ccc2c(c1)CC1(CN2C)C(=O)NC(=O)N(c2ccc(C)c(C)c2)C1=O (stereo unspecified) ?
PGE2 EP2 inh: 5.9; Efa HMGR inh: -3.0; EP2 mod: 18.8; Avidin fluor: 6; GSH fluor: 256*

What do the screens show for `Cc1ccc(S(=O)ON2CCC(C(=O)O)(c3ccccc3)CC2)cc1` (stereo unspecified)?
PGE2 EP2 inh: 44.9*; EP2 mod: 19.7

Results for CC(=O)CC(=O)C1C(=O)N(C)C(=O)N(C)C1=O ?
PGE2 EP2 inh: 5.0; Efa HMGR inh: 10.7*; EP2 mod: 9.9; Avidin fluor: 22; GSH fluor: 11

What do the screens show for `CCC(C)NC(=O)c1c(N)n(CC2CCCO2)c2nc3ccccc3nc12` (stereo unspecified)?
PGE2 EP2 inh: 14.5; Efa HMGR inh: 0.4; EP2 mod: 56.7; Avidin fluor: 34; GSH fluor: 21

What do the screens show for `NS(=O)(=O)c1ccc(-c2ccc([As](=O)(O)O)cc2)cc1`?
PGE2 EP2 inh: 45.0*; EP2 mod: 18.9

How did CC(=O)Nc1cc([As](=O)(O)O)ccc1O do in these assays?
PGE2 EP2 inh: 7.9; Efa HMGR inh: -5.4; EP2 mod: 19.0; Avidin fluor: 6; GSH fluor: 19

What do the screens show for `O=C(O)C(O)(c1ccc(-c2ccccc2)cc1)c1ccc(-c2ccccc2)cc1`?
PGE2 EP2 inh: 41.2*; EP2 mod: 11.9

Results for CC(=O)c1ccc(-c2ccccc2)cc1 ?
PGE2 EP2 inh: 10.0; Efa HMGR inh: -5.4; EP2 mod: 10.2; Avidin fluor: 2; GSH fluor: 9

What do the screens show for `O=[N+]([O-])c1cc([As](=O)(O)c2ccc(O)c([N+](=O)[O-])c2)ccc1O`?
PGE2 EP2 inh: 11.7; EP2 mod: -19.4; Avidin fluor: 5

What do the screens show for `Nc1ccccc1O.O.O=C(O)[C@H]1[O][Sb][O][C@H]1C(=O)O`?
PGE2 EP2 inh: 53.6*; EP2 mod: -4.0

How did Cc1nonc1CC(=O)N(CCN(C)C)Cc1ccccc1F do in these assays?
PGE2 EP2 inh: 9.7; EP2 mod: -12.1

How did CN(C)C(=S)SSC(=S)N(C)C do in these assays?
PGE2 EP2 inh: 124.6*; Efa HMGR inh: -4.5; EP2 mod: -36.7; Avidin fluor: 9; GSH fluor: 11

Results for CCc1ccc(N2C(=O)NC(=O)/C(=C\C=C\c3ccco3)C2=O)cc1 ?
PGE2 EP2 inh: 61.4*; EP2 mod: -28.6; Avidin fluor: 5

What do the screens show for `CC(=O)Nc1ccc(C=C2C(=O)NC(=S)NC2=O)cc1`?
PGE2 EP2 inh: 12.4; EP2 mod: 9.6

How did C=CCSc1nc2ccccc2c(=O)n1-c1ccccc1C do in these assays?
PGE2 EP2 inh: 4.9; EP2 mod: 78.1*

What do the screens show for `O=C(Nc1cccc(Cl)c1)c1c(O)c2c(n(Cc3ccco3)c1=O)CCCC2`?
PGE2 EP2 inh: 6.0

What do the screens show for `c1ccc2c([C@@H]3CCN(CCN4CCOCC4)C3)c[nH]c2c1`?
PGE2 EP2 inh: 53.4*; EP2 mod: 13.4

How did OC12CCCCC1CN(Cc1ccc3ncccc3c1)CC2 (stereo unspecified) do in these assays?
PGE2 EP2 inh: 6.9; EP2 mod: -8.1

Results for CCCN1CCC[C@@H]2Cc3nc(N)ncc3C[C@H]21 ?
PGE2 EP2 inh: 15.0; EP2 mod: 66.2*

How did NNC(=O)CN1C(=O)CN=C(c2ccccc2)c2cc(Br)ccc21 do in these assays?
PGE2 EP2 inh: 12.7; EP2 mod: 26.3; Avidin fluor: 9

How did O=C(O)[C@@H]1C[C@H]1[C@@H](NP(=O)(c1ccccc1)c1ccccc1)c1ccccc1 do in these assays?
PGE2 EP2 inh: 12.8; Efa HMGR inh: 20.7*; EP2 mod: 37.7; Avidin fluor: 11; GSH fluor: 17

How did Cn1ccnc1C1(O)CC2CCC(C1)N2CC(=O)NCc1ccc(F)cc1 (stereo unspecified) do in these assays?
EP2 mod: -75.5

Results for Cc1cc[c]([Sb]2[O][C@H]([C@H](O)[C@H](O)C(=O)O)[C@@H](CO)[O]2)cc1 ?
PGE2 EP2 inh: 48.6*; EP2 mod: 18.6

From PubChem BioAssay
